# Compound activity: PubChem, ICCB-Longwood Screening Facility, Harvard Medical School
# AID504770 = growth inhibitors of E. coli YBA685 in a screen for V. cholerae RctB (chromosome II replication) inhibitors | 0.27% of 130,000 active | z-score (concentration not given with the values) | AID 504770 | E. coli YBA685 rctB-dependent plasmid, OD600 growth, 3 h; stronger effect = lower value; in the data active = z-score below about -2, passing the limit was not always enough
# MbtI inh = inhibitors of Mycobacterium tuberculosis siderophore enzyme MbtI; P9WFX0; purified MbtI enzyme, fluorescence intensity read-out; inhibition, % (test concentration not listed); 0.89% of 100,000 active; in the data active = inhibition mostly above about 56%, no sharp cut-off; inactive = mostly below about 77%
# MenB inh = blocks the Mycobacterium tuberculosis MenB enzyme; MenB enzyme assay, absorbance read-out; P9WNP5; inhibition, % (concentration not given with the values); AID 540299; 0.43% of 100,000 active; in the data active = inhibition above about 21%, passing the limit was not always enough
# PV pol inh = inhibitors of poliovirus RNA polymerase binding and polymerization. 0.66% of 150,000 active. poliovirus polymerase elongation, fluorescence polarization; stronger effect = lower value. P03300. % elongation, % (compound at 16.7 µg/mL). AID 588519; in the data active = % elongation below about 90%
# Target sequence (P03300 1749-2209 limits assumed): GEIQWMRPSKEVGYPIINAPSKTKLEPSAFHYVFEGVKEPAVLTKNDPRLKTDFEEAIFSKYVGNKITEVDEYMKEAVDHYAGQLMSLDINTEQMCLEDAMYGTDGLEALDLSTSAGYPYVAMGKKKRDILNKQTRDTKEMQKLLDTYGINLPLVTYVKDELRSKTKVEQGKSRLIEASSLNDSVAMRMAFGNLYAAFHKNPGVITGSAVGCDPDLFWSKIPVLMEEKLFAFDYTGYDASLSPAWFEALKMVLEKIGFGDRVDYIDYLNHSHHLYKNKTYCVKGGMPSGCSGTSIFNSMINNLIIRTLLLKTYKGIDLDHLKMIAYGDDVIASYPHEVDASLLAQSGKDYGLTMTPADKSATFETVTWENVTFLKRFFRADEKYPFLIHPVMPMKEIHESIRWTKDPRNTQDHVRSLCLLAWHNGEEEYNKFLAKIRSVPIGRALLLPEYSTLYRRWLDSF
# An asterisk follows results filed as active; i = inactive; / = no result shown; ! = not confirmed by another sample. Only some compounds are listed: those with a hit (about 1.4% of all), similar ones and a draw of the others.
SMILES,AID504770,MbtI inh,MenB inh,PV pol inh
O=C1/C(=C/c2c(N3CCCCC3)nc3ccccn3c2=O)SC(=S)N1Cc1ccco1,0.5,6,-2,92
CCCCNC(=O)CSc1nc(-c2ccc(OC)cc2)cc(C(F)(F)F)n1,/,/,/,105
O=C1C=CC(=O)N1c1cccc(Cl)c1,-4*,100*,4,103
CCN(CC)C(=O)c1cc(-c2ccc(C)cc2)on1,0,/,5,100
CC(Sc1nnc(-c2cccc(S(=O)(=O)N3CCCC3)c2)n1-c1ccccc1)C(N)=O (stereo unspecified),0.2,-8,-75,94
O=C(CN1C(=O)CSC1=O)Nc1nccs1,0.15,-6,-3,96
CN(CC(=O)Nc1ccc(F)cc1)C(=O)CSc1ccc2c(c1)OCCO2,2,98*,-24,106
CCc1cc(=O)oc2c(C)c(OCC(=O)Nc3ccc4c(c3)OCO4)ccc12,-0.7,7,-20,80*
COc1cccc(NC(=O)Nc2cn(C)c(=O)c3ccccc23)c1,0.1,-29,-14,85*
Cc1c(C(=O)OCC#N)oc2ccc(Br)cc12,0.45,2,-1,98
CC1(C)CC(=O)C=C(NCCc2ccccc2)C1,1.6,24,33*,101
CCOC(=O)N(c1ccc(OC)cc1)S(=O)(=O)c1ccccc1,0.35,/,-6,107
CC(C)c1ccc(N2C(=O)C=CC2=O)cc1,-0.8,101*,-1,100
CC(C)(C)P(=Nc1ccc(S(N)(=O)=O)cc1)(N1CCOCC1)N1CCOCC1,-0.05,16,-10,100
O=C1NNC(=S)C1C1CC1 (stereo unspecified),-0.15,83*,17,99
CC(NS(=O)(=O)c1ccc(Br)cc1)C(=O)NCc1ccco1 (stereo unspecified),0.95,12,37*,100
CCCCc1ccc(NC(=O)Nc2ccc(N3CCCCC3)cc2)cc1,0.6,-15,0,111
CC(C)(C)NC1CCCCC1NS(=O)(=O)c1ccccc1 (stereo unspecified),-0.5,-7,2,103
CC(=O)OCC(=O)Nc1ccccc1,1.6,-8,-30,3.0*
CC(=O)n1c2ccccc2c2nc(N)sc21,-1.9,52,-8,81*
COc1ccccc1N1C(=O)C=CC1=O,1.2,98*,/,98
COCc1c(CN)cnc(C)c1N,-0.8,77,-62,104
Cc1ccsc1/C=C1/CC/C(=C\c2sccc2C)C1=O,0.1,6,-10,104
CN1C(=O)Cc2cc(S(=O)(=O)CCC(=O)Nc3ccccc3)ccc21,/,/,/,-22*
COc1ccccc1Nc1nn(CN2CCCCC2C)c(=S)s1 (stereo unspecified),-0.05,100*,-28,94
SMILES,AID504770,MbtI inh,MenB inh,PV pol inh
Oc1ccc(Cl)cc1-c1csnn1,-2.2*,9,2,100
Cc1ccc2oc(=O)n(CC(=O)c3ccc(F)cc3)c2c1,0.25,/,/,/
CCOC(=O)CSc1nn(C)c(=S)s1,1.2,25,/,/
COC(=O)c1c(-c2cccs2)csc1NC(=O)c1ccc(OC)c(OC)c1,/,/,/,69*
COC(=O)c1c(-c2cccs2)csc1NC(=O)c1ccc(C(C)(C)C)cc1,/,/,/,77*
N=C(N)Cc1c(Cl)cccc1Cl,3,/,/,/
COC(=O)c1c(-c2cccs2)csc1NC(=O)c1cccc(Cl)c1,/,/,/,82*
COP1(=S)/C(=C2/N(C)c3ccccc3C2(C)C)C=NN1C (stereo unspecified),0.65,100*,-82,70*
COc1cc(NCCCC(C)N)c2ncccc2c1 (stereo unspecified),-0.1,5,-9,35*
FC(F)(F)c1ccccc1CN1CCN(CC2CC3C=CC2C3)CC1 (stereo unspecified),-0.55,/,-2,48*
COC(=O)c1ccc(NC(=O)C(C)Sc2nc3c(c(=O)[nH]2)CCCC3)cc1 (stereo unspecified),-0.6,81*,-6,102
Cc1ccc(-n2nc(C(=O)NC(C)CCc3ccccc3)c3c4ccccc4n(C)c3c2=O)cc1 (stereo unspecified),-2.8*,13,-12,105
O=C(COc1ccc(Cl)cc1)Nc1c(F)c(F)c(F)c(F)c1F,-1.2,-10,/,104
O=C(Cn1cnc2c(oc3ccccc32)c1=O)Oc1ccccc1Cl,-0.5,12,-19,60*
NC(N)=N/N=C/c1ccc(O)c(Cl)c1,0,-5,-22,102
Cc1nc(-c2ccc(-n3nncc3-c3cccs3)cc2)cs1,-0.4,-21,-34,103
O=C(COc1ccccc1)c1ccc(O)c(O)c1O,-1.8,94*,-21,101
CCc1ccc(C(=S)N2CCOCC2)cc1,-0.55,26,0,100
CC(=O)NCCCc1[nH]n(-c2ccccc2)c(=O)c1NC(=O)c1ccccc1,-0.1,21,10,87*
CNS(=O)(=O)c1ccc(SC)cc1,-0.5,3,3,100
CCN(CC)c1ccc(NC(=S)Nc2ccc(S(N)(=O)=O)cc2)cc1,-0.25,63*,-19,102
O=C(CC(C(=O)O)N(Cc1ccccc1)Cc1ccccc1)c1ccc(Cl)cc1 (stereo unspecified),-2.9*,/,86*,96
COc1ccccc1CN(C)CCN,-0.6,2,75*,101
CC1(C)Cc2c(c(N3CCOCC3)nc3sc4c(Cl)nnnc4c23)CS1,-0.45,/,-27,102
N#Cc1cc(Cl)ccc1Nc1ncnc(N)n1,-2.4*,/,/,/
SMILES,AID504770,MbtI inh,MenB inh,PV pol inh
O=C(NCc1ccco1)C(=S)NCc1ccccc1,-0.2,68*,-7,99
O=C(CCCc1ccccc1)Nc1scc2c(=O)oc3ccccc3c12,1.3,/,8,79*
CCOc1ccc(/C=C/C(=O)Nc2sc3c(c2C(=O)OC)C(C(=O)OC)CC3)cc1 (stereo unspecified),/,/,/,79*
Cc1ccc(N2C(=O)C(C)N=C2N2CCN(c3ccccc3)CC2)cc1 (stereo unspecified),-0.8,9,8,100
CC(=O)Nc1cccc(N2C(=O)C=CC2=O)c1,0.35,96*,-58,105
OC(CNCCc1ccc(F)cc1)c1ccccc1 (stereo unspecified),0.1,29,-15,102
COc1cccc(C2N(Cc3ccccc3)C(=O)C2(F)F)c1OC (stereo unspecified),1.8,0,/,89*
O=C(O)CCSc1n[nH]c(=S)s1,0.3,64,-18,97
O=C(NCc1ccncc1)/C(=C/c1ccc(Cl)cc1)c1ccc(F)cc1,0.5,-4,/,102
Nc1c2ccccc2nc2ccccc12 (tested in a mixture with another compound),0.1,i,-4,100
Cc1ccc(C(CCNC(=O)c2cccs2)c2ccco2)cc1 (stereo unspecified),-1.5,-8,/,/
O=C1C=CC(=O)N1c1ccc(C2CCCCC2)cc1,-0.2,/,/,/
CCCc1nc(=S)c2ccccc2[nH]1,-0.45,92*,-26,102
O=C1NC(=S)C(=C2CCCC2)S1,0.55,77*,-27,89
Cc1cccc(NC(=O)c2c(NC(=O)c3ccccc3)sc3c2CCC3)c1,/,/,/,104
CCOc1ccc(C(=S)N(C)C)cc1,0.7,78*,-16,100
O=C(Oc1cc(Cl)cc(Cl)c1)C12CC3CC(CC(C3)C1)C2,0.1,-8,-9,108
N#CSC1CC(=O)N(c2ccc(F)cc2)C1=O (stereo unspecified),-1.8,99*,-11,103
O=C1CCCC(O)=C1C1(O)C(=O)c2ccccc2C1=O,-1.4,-5,-2,79*
CCCCNC(=O)CCC(=O)NNc1nc2ccccc2c2nc(-c3ccccc3)nn12,/,/,/,106
S=c1nc(CNc2ccccc2)[nH][nH]1,-0.8,95*,-42,102
CSc1ccc(C(N)CC(=O)O)cc1 (stereo unspecified),-0.1,/,/,/
NC(=O)c1c(Nc2ccccc2)sc(C(=O)c2ccccc2)c1N,1.9,/,/,/
